# Several values for one entry are separate records, joined by “and”; a condition that tells them apart may be missing. Equal entries are not always repeated. Results filed as inconclusive are left out. Entries that show only a call come without a potency. Where a structure was tested more than once in an assay, its records may differ in their call. Activity calls are given as the source filed them. Unless noted, calls follow the shape of the dose curve; as a rule, active = well fitted curve in the direction sought with a large enough effect; inconclusive = small, poorly fitted or top-dose-only effect, or another doubt; inactive = no such curve, though single readings can be large; an effect the other way counts as inactive or inconclusive.
# Legend:
# [1] = Cytotoxicity counterscreen for NFkB agonists and antagonists (AID 624476); also: potency is read from the fitted curve at half-maximal effect
# [2] = qHTS Assay for Identification of Small Molecule Antagonists for NFkB Signaling Pathway. (AID 624479; calls by dose curve;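 also: pathway stimulated with TNF alpha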; also: potency is read from the fitted curve at half-maximal effect)
# [3] = Cell Proliferation Assay against the HBL1 Cell Line (AID 651646); conditions: HBL1 DLBCL cells; at 46.1 µM (top of the series);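 also: cells exposed to compound for 48 h before reading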
# Procedure, shortened: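 Luminescent ATP read-out (CellTiter-Glo) after 48 h compound exposure of HBL1 cells at 37 °C; percent activity was scaled between DMSO as 100% and 9.2 uM bortezomib (final) as 0%.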
# [4] = Cell Proliferation Assay against the TMD8 Cell Line (Caspase readout at 16 hrs) (AID 651712); also: potency is read from the fitted curve at half-maximal effect
# Procedure, shortened: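 Apoptotic response of TMD8 cells was judged from caspase 3/7 activation following a 16 hour compound incubation at 37 °C. Luminescent signal was converted to percent activity, with DMSO set as 0% and 9.2 uM final bortezomib as 100%.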
# [5] = Cell Proliferation Assay against the TMD8 Cell Line (Caspase readout at 8 hrs) (AID 651713); also: potency is read from the fitted curve at half-maximal effect
# Procedure, shortened: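 Percent activity derived from Caspase-Glo signal, DMSO set to 0% and bortezomib (9.2 uM final) to 100%. TMD8 cells were exposed to compound for 8 h in RPMI with 5% FBS.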
# [6] = qHTS Assay for Identification of Small Molecule Agonists for NFkB Signaling Pathway. (AID 624478);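 also: compounds tested together with TNF alpha at its EC50 of 10 pM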
# Procedure, shortened: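 Cells carrying an NFkB response element-driven beta-lactamase gene are co-treated with compound and 10 pM TNF alpha for 5 h, and reporter activity is then read as 460 and 530 nm fluorescence.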
# [7] = qHTS assay for small molecule agonists of the antioxidant response element (ARE) signaling pathway (AID 651741; active = well fitted activation curve with a large enough effect in the signal ratio; the % refers to the signal ratio; also: potency is read from the fitted curve at half-maximal effect)
# Procedure, shortened: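 Seeding 2,000 ARE-bla HepG2 cells per well preceded a 5 h incubation at 37 C/5% CO2 and a 16 h compound exposure at 37 C. Beta-lactamase reporter activity was then quantified by fluorescence after 2 h with LiveBLAzer B/G FRET substrate.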
# [8] = qHTS assay for small molecule activators of the p53 signaling pathway (AID 651743; active = well fitted activation curve with a large enough effect in the signal ratio, not every such curve was filed as active; the % refers to the signal ratio); conditions: HCT-116 p53RE-bla, beta-lactamase FRET ratio, 16 h; stronger effect = higher value
# Procedure, shortened: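 Screen for p53 pathway agonists uses stably transfected p53RE-bla HCT-116 cells, 4,000 per well, treated 16 h at 37 C with compounds in DMSO.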
# [9] = qHTS assay for small molecule activators of the nuclear factor-kappa B (NF-kB) signaling pathway (AID 651749; active = well fitted activation curve with a large enough effect in the signal ratio; the % refers to the signal ratio); conditions: NF-kB-bla ME-180 cells, beta-lactamase FRET ratio, 16 h; stronger effect = higher value
# Procedure, shortened: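 Stably transfected ME-180 line; NF-kB response element upstream of beta-lactamase. Treatment: compound or DMSO, 16 hr. Detection: fluorescent FRET substrate.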
# [10] = qHTS assay for small molecule disruptors of the mitochondrial membrane potential - 1 hr assay (AID 651754; calls by dose curve; also: nearly all actives have a fitted effect of over 35% in size)
# Procedure, shortened: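 Steps: seed HepG2 cells and let attach overnight; pin-transfer compound or vehicle; incubate 1 hr at 37C; add Mito-MPS dye for 30 min; read two-channel fluorescence for monomer and aggregate forms.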
# [11] = qHTS assay for small molecule disruptors of the mitochondrial membrane potential - 5 hr assay (AID 651755; calls by dose curve; also: nearly all actives have a fitted effect of over 40% in size)
# Procedure, shortened: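 HepG2, 2,000 cells/well, overnight attach; cpd or DMSO 5 hr, 37C/5% CO2; Mito-MPS 30 min 37C; fluor 490/535 + 540/590 nm.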
# [12] = Cell Proliferation Assay against the TMD8 Cell Line (AID 651645); conditions: TMD8 DLBCL cell line proliferation/viability; at 46.1 µM (top of the series);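 also: cells exposed to compound for 48 h before reading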
# Procedure, shortened: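 Cell viability of the ABC DLBCL line TMD8 is measured by CellTiter-Glo luminescence following a 48-hour incubation with compound. Percent activity uses DMSO as 100% and 9.2 uM bortezomib (final) as 0%.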
structure (smiles),measurement,setting,value
Cn1cc(-c2ccc3nnc(Sc4ccc5ncccc5c4)n3n2)cn1,Potency,[1],inactive
same,Potency,[2],inactive
same,"viability, percent of control",[3],119%
same,Potency,[4],inactive
same,Potency,[5],inactive
NC(=O)c1ccc(N(C(N)=O)c2c(F)cccc2F)nc1-c1ccc(F)cc1F,Potency,[1],inactive
same,outcome,[6],inactive
same,Potency,[2],inactive
same,"viability, percent of control",[3],110%
same,Potency,[4],inactive
same,Potency,[5],inactive
CCCCCCCCCCCCCC(=O)N[C@H](CO)[C@H](O)c1ccc([N+](=O)[O-])cc1,outcome,[6],inactive
same,Potency,[2],29.8 µM (active)
same,"viability, percent of control",[3],21.7%
same,Potency,[5],inactive
CNC(=O)c1cc(COc2nnc(Nc3ccc(Cl)cc3)c3ccoc23)ccn1,Potency,[2],26.6 µM (active)
same,"viability, percent of control",[3],6.77%
O=C(Nc1cccc(Cl)c1)Nc1ncc(CCNc2ncnc3ccsc23)s1,outcome,[6],inactive
same,Potency,[2],23.7 µM (active)
same,"viability, percent of control",[3],2.32%
same,Potency,[4],inactive
same,Potency,[5],inactive
CN(C)CCN(C)C(=O)c1ccc(NC(=O)Nc2ccc(-c3nc(N4CCOCC4)c4ccn(CC(F)(F)F)c4n3)cc2)cc1,Potency,[1],4.18 µM (active)
same,outcome,[6],inactive
same,"viability, percent of control",[3],1.25%
same,Potency,[5],29.6 µM (active)
CC1=C[C@@H]2[C@@H]([C@@H](O)C[C@@]3(C)[C@H]2C[C@@H](C)[C@]3(O)C(=O)CO)[C@@]2(C)Cc3cnn(-c4ccccc4)c3C=C12,outcome,[6],inactive
same,"viability, percent of control",[3],2.33%
COc1ccc(CCN(C)CCCOc2ccc(S(=O)(=O)c3[nH]c4ccccc4c3C(C)C)cc2)cc1OC,outcome,[6],inactive
same,"viability, percent of control",[3],7.05%
COc1nc(C)cnc1NS(=O)(=O)c1cccnc1-c1ccc(-c2nnco2)cc1,Potency,[1],inactive
same,outcome,[6],inactive
same,Potency,[2],inactive
same,"viability, percent of control",[3],92.3%
same,Potency,[4],inactive
same,Potency,[5],inactive
Cc1ccc(C(=O)N(CCCN)[C@@H](c2nc3cc(Cl)ccc3c(=O)n2Cc2ccccc2)C(C)C)cc1,Potency,[1],23.5 µM (active)
same,outcome,[6],inactive
same,"viability, percent of control",[3],1.66%
COc1c(C)cnc(Cn2cnc3c(Cl)nc(N)nc32)c1C,Potency,[1],inactive
same,outcome,[6],inactive
same,Potency,[2],0.0211 µM (active)
same,"viability, percent of control",[3],59.9%
same,Potency,[5],inactive
Cc1c(C(=O)Nc2ccc(N3C[C@@H](C)O[C@@H](C)C3)nc2)cccc1-c1ccc(OC(F)(F)F)cc1,outcome,[6],inactive
same,"viability, percent of control",[3],32.3%
Cc1cccc(Nc2nc(N[C@@H]3CCCC[C@H]3N)ncc2C(N)=O)c1,Potency,[1],inactive
same,outcome,[6],inactive
same,"viability, percent of control",[3],2.69%
same,Potency,[5],inactive
CCCCn1c(=O)n(Cc2ccccc2F)c(=O)c2[nH]c(Cc3ccc(NC(C)=O)cc3)nc21,Potency,[1],inactive
same,outcome,[6],inactive
same,Potency,[2],6.68 µM (active)
same,"viability, percent of control",[3],4.28%
same,Potency,[4],inactive
same,Potency,[5],inactive
Cc1cc2c(cc1C1(c3ccc(C(=O)O)cn3)CC1)C(C)(C)CCC2(C)C,outcome,[6],inactive
same,"viability, percent of control",[3],48.2%
same,Potency,[4],inactive
same,Potency,[5],inactive
CCCCOCCOc1nc(-c2ccc(C(=O)O)c(F)c2)sc1C,Potency,[1],inactive
same,outcome,[6],inactive
same,Potency,[2],inactive
same,"viability, percent of control",[3],84.4%
same,Potency,[4],inactive
same,Potency,[5],inactive
CC(O)=C(C#N)C(=O)Nc1ccc(C(F)(F)F)cc1,outcome,[6],inactive
same,Potency,[2],1.88 µM (active)
same,"viability, percent of control",[3],56.6%
same,Potency,[4],inactive
same,Potency,[5],inactive
CC(=O)NCCC(=O)N[C@@H](CCC(N)=O)C(=O)N[C@@H](CO)C(=O)N[C@@H](CCC(N)=O)C(=O)N[C@@H](CCC(N)=O)C(=O)N[C@H](C(=O)N[C@@H](Cc1ccccc1)C(=O)N[C@]1(C)CCCCCCC=CCCC[C@@](C)(C(=O)N[C@@H](CCC(N)=O)C(=O)N[C@@H](CC(N)=O)C(N)=O)NC(=O)[C@H](CC(C)C)NC(=O)[C@H](CC(C)C)NC(=O)[C@@H](CCCNC(=N)N)NC(=O)[C@H](Cc2c[nH]c3ccccc23)NC(=O)[C@H](CC(C)C)NC(=O)[C@H](CC(N)=O)NC1=O)[C@H](C)O,outcome,[6],inactive
same,"viability, percent of control",[3],3.58%
same,Potency,[4],inactive
C[C@@H]1C[C@H]2[C@@H]3CCC4=CC(=O)C=C[C@]4(C)[C@@]3(F)[C@@H](O)C[C@]2(C)[C@@]1(O)C(=O)CO,Potency,[7],42.2 µM (active) and inactive
same,activation,[8],-3.68% (inactive) and -5.63% (inactive)
same,activation,[9],-2.02% (inactive) and -1.92% (inactive)
same,outcome,[10],inactive
same,outcome,[11],inactive
Cc1ccc(NC(=O)c2ccc(CN3CCN(C)CC3)cc2)cc1Nc1nc(-c2cccnc2)cs1,Potency,[1],inactive
same,outcome,[6],inactive
same,Potency,[2],16.8 µM (active)
same,"viability, percent of control",[3],11%
same,Potency,[4],inactive
same,Potency,[5],23.5 µM (active)
COC(=O)Nc1ccc(-c2nc(N3CCOCC3)c3cnn(C4CCN(C(=O)OC)CC4)c3n2)cc1,outcome,[6],inactive
same,Potency,[2],inactive
same,"viability, percent of control",[3],51.1%
same,Potency,[5],inactive
CC(C)C[C@H](NC(=O)c1cc2ccccc2s1)C(=O)N1CCN(C(=O)[C@H](CO)NS(=O)(=O)c2ccc(Cl)cc2Cl)CC1,Potency,[1],inactive
same,outcome,[6],inactive
same,"viability, percent of control",[3],3.69%
CCN(CC)CCCCNc1nc2cc(Cl)c(Cl)cc2nc1-c1ccc(-c2cccs2)s1,outcome,[6],inactive
same,Potency,[2],11.9 µM (active)
same,"viability, percent of control",[3],1.92%
same,Potency,[4],inactive
CC(C)n1c(C=C[C@H](O)C[C@H](O)CC(=O)O)c(-c2ccc(F)cc2)c2ccccc21,Potency,[1],inactive
same,outcome,[6],inactive
same,Potency,[2],inactive
same,Potency,[4],inactive
same,Potency,[5],inactive
CC(C)(C)c1[nH]cnc1C=c1[nH]c(=O)c(=Cc2ccccc2)[nH]c1=O,outcome,[6],inactive
same,"viability, percent of control",[3],7.81%
O=C(O)c1ccc(O)c2ncc(N3CCOCC3)cc12,Potency,[1],inactive
same,outcome,[6],inactive
same,Potency,[2],inactive
same,"viability, percent of control",[3],74%
same,Potency,[4],inactive
same,Potency,[5],inactive
CCc1cc(-c2n[nH]c(C)c2-c2ccc3c(c2)OCCO3)c(O)cc1O,outcome,[6],inactive
same,Potency,[2],3.75 µM (active)
same,viability (% of control),[12],38.2%
same,"viability, percent of control",[3],34.6%
same,Potency,[4],23.5 µM (active)

# From PubChem BioAssay (NCATS)
